# Experiments:
# Assay in all cases: PBM binding z-score (relative to random genomic background probes); higher = stronger binding; sequences stand for … in GC…GCGATTGACAGCGTAGAATGAAGG
# [1] = tested on: FXR:RXRa (NR concentration 270 nM, RXRa partner concentration 90 nM)
# In short: (§1)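 Ligand-free nuclear receptor dimers were applied to custom Agilent 4×180K protein-binding microarrays whose double-stranded probes carried direct-repeat seeds, single-nucleotide variants, half-site ablations and random human genomic background sequences in 34-nt variable regions. Incubation lasted 1 h. Binding z-scores were computed against the random background probes from regression-normalized fluorescence.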
# [2] = tested on: LXRa:RXRa (NR concentration 270 nM, RXRa partner concentration 90 nM)
# In short: as §1
# [3] = tested on: LXRa homodimer (NR concentration 270 nM)
# In short: as §1
# [4] = tested on: LXRb:RXRa (NR concentration 270 nM, RXRa partner concentration 90 nM)
# In short: as §1
# [5] = tested on: LXRb homodimer (NR concentration 270 nM)
# In short: as §1
# [6] = tested on: PPARa:RXRa (NR concentration 270 nM, RXRa partner concentration 90 nM)
# In short: as §1
# [7] = tested on: PPARg:RXRa 270nM:90nM, anti-RXR (NR concentration 270 nM, RXRa partner concentration 90 nM)
# In short: as §1
# [8] = tested on: PPARg:RXRa 30nM:10nM, anti-RXR (NR concentration 30 nM, RXRa partner concentration 10 nM)
# In short: as §1
# [9] = tested on: PPARg:RXRa 90nM:30nM, anti-RXR (NR concentration 90 nM, RXRa partner concentration 30 nM)
# In short: as §1
Sequence,PBM binding z-score [1],PBM binding z-score [2],PBM binding z-score [3],PBM binding z-score [4],PBM binding z-score [5],PBM binding z-score [6],PBM binding z-score [7],PBM binding z-score [8],PBM binding z-score [9]
AGTCAAAGTTCATCTGGGTAACGTAAGATATGCT,6.32,6.01,5.7,4.05,1.69,4.98,6.09,3.73,5.62
TTAACAAGGTGAAAGGTCGTTGATGCACGCCTTG,3.99,3.48,0.202,2.81,-0.19,6,8.81,9.66,9.79
CGAACTAGGTCAGAGCAGGACAGTGAAGGATGAT,1.33,0.722,-0.112,0.261,-0.67,3.19,5.01,2.43,4.19
CAAACTAGGTCAAGGTCAAAGTAGGTTTGTGCCA,7.18,5.78,4.55,4.82,1.64,6.41,8.19,6.7,8.63
ACTTGGAGGACAAAGGTCAGAGCTACGCCAGTGA,4.75,4.49,1.97,3.58,0.676,5.71,9.07,8.21,10.6
CGTCCAAGGTCAATGTTAGGTCAGTGAAAGCATT,6.44,5.88,2.85,4.38,1.35,5.51,4.66,0.937,3.1
TCTTGTAGATCAAAGGTCAAGAAAGCCGAAGCCT,4.71,5.21,2.41,5.03,1.25,6.32,9.37,8.45,10.1
ACTCGGAGGATAAAGGTCAGAGCTACGCCAGTGA,3.3,3.42,1.27,2.83,0.273,4.23,6.4,5,6.8
TAGCCTAGGTCATGGGCCTGTATACCACGCGAAC,4.51,3.39,0.196,2.64,-0.604,4.12,3.29,0.751,2.07
CGTCCAAGGTCAGAGAGGTCAGTGTATGCCGAGT,6.02,5.1,3.33,4.4,0.458,4.71,3.98,0.927,2.53
AGTCAAAGTTCACTAGGCAACGTAAGATTCAGCT,5.28,5.12,2.72,2.89,0.757,4.5,6.21,3.31,5.38
TTACCAAAGTGAAAGGTCGTTGATGCACGCCTTG,1.49,1.82,0.432,1.57,-0.402,3.17,5.13,2.97,5.02
CAAAGTAGGTCAAGGTCAAAGTCGGTTTGTGCCA,6.64,5.74,4.44,4.67,1.7,6.22,8.02,7.19,8.49
GATACAGGGTCATCTAGAGGCCAGAGTATGGAAA,6.84,5.02,0.214,4.22,0.201,5.87,5.65,2.33,4.1
CAAACTAGGTCAAAGGTCAAAGACGAGCCAACCA,8.68,7.43,5.15,7.3,2.82,7.71,11.5,15.4,14.3
ATCTCTAGGTAAATGTTCAGTGAATCCCGAGGAT,0.0255,-0.125,-0.0436,-0.389,0.584,0.133,1.01,0.602,0.967
CGCACTAGGTCATTGACAGGACAGTGAATAGTAA,4.64,3.31,0.73,2.31,0.424,4.38,5.96,3.36,5.26
ATAGAAAGGTCGAAGGTGAGTATACCCACCCGAA,4.15,3.25,0.28,2.61,0.606,4.56,5.47,2.38,4.64
GCATACGGGTCAAAGGTTATAGCATGAATAGAAT,7.92,5.85,0.463,5.74,0.733,7.06,9.95,10.1,11.7
CGTCCAAGGTCAGCAGGTGAGTGAAAGCGACGTG,5.14,3.02,-0.383,2.08,-0.689,4.13,3.7,0.511,2.24
